Data as given in PubChem BioAssay AID2462 (Broad Institute, 2010).
In all, about 330,000 compounds went through this assay and about 220 (0.067%) were called active.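 Rule for the calls: active = over half of replicate activation scores above 10%, or exactly half above 10 with the replicate mean above 10; inconclusive = replicate mean below 10 yet half the replicates above 10; inactive = over half of replicates below 10.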 What follows is part of a selection rich in actives, with near analogues and random picks from the rest.

assay: caspase 3/7 activation in MEF A1-2A-BIM cells, primary screen, A1 inhibitor project, cell-based, luminescence, HTS (AID 2462); details: Caspase-Glo 3/7 luminescence, 3 h, stronger effect = higher value, percent of clofoctol response, vehicle zero, concentration not given here

Caspase activation, inactive:
CC(C)(O)C#Cc1ncc(C(F)(F)F)cc1Cl 0.0403%
Cc1ccccc1N1CCN(C2CCCN(C(=O)c3ocnc3C)C2)CC1 (centres undefined) 0.888%
CNc1[nH]ncc1[N+](=O)[O-] -0.643%
CCOC(=O)CC1COCCN1C(=O)c1cc(COc2ccc(F)c(F)c2)on1 (centres undefined) -0.113%
COc1ccc(N2C(=O)/C(=C\c3ccco3)N=C2SCC(N)=O)cc1Cl -0.66%
Cc1ccc(S(=O)(=O)N(CC(O)CN2C(=O)NC(C)(C)C2=O)c2cccc([N+](=O)[O-])c2)cc1 (centres undefined) 0.0755%
CCN(CC(=O)Nc1ccc(OC)cc1)C(=O)CSCc1ccc(C)cc1 -0.709%
O=C(NC(=S)Nc1ccc2oc(=O)ccc2c1)c1ccc(-c2cccc(Cl)c2Cl)o1 0.568%
O=C(CCc1nnc2ccc(NCc3ccccc3Cl)nn12)NCC1CCN(C2CCCC2)C1 (centres undefined) -0.323%
CCc1ccc(OCC2c3cc(OC)c(OC)cc3CCN2C(C)=O)cc1 (centres undefined) 0.768%
Cc1ccc(NC(=O)/C(=C/c2ccc([N+](=O)[O-])cc2)NC(=O)c2ccccc2)cc1 -0.427%
O=C(O)c1ccn(COc2ccc(Br)cc2)n1 -1.22%
Cc1ccc(C(C[N+](=O)[O-])c2c(C)cc3ccccn23)cc1 (centres undefined) 1.62%
CCCS(=O)(=O)N1CCN=C1SCc1cccc(F)c1 -0.156%
Cc1cc(-n2cnc(-c3cn(C)nc3C)n2)no1 0.762%
CCOc1ccc(NC(=O)CC2C(=O)N(c3ccccc3)C(=O)N2CCOC)cc1 (centres undefined) 0.358%
COc1cccc(NC(=O)Cn2c3ccc(F)cc3c3nc4n(c(=O)c32)CCS4)c1 -1.98%
NC(=O)COC(=O)c1cc(S(=O)(=O)N2CCN(c3ccccc3)CC2)ccc1Cl 0.691%
COc1ccc(-c2n[nH]c3c2CN(C(=O)c2ccc(F)cc2)CC3)cc1 1.44%
COc1ccc(-c2cnc(SCCNC(=O)c3ccc4c(c3)OCO4)[nH]2)cc1 1.35%
COC(=O)c1ccc(COc2ccc(/C=N/NC(=O)C(=O)Nc3ccc(OC)cc3)cc2OC)o1 0.365%
COc1ccc(OC)c(/C=C/C(=O)c2ccc3c(c2)OCO3)c1 -0.508%
CCOC(=O)c1c(NC(=O)CCCN2CCOCC2)sc2c1CC(C)(C)OC2 -0.683%
CN(Cc1c(F)cccc1Cl)C(=O)CNC(=O)c1ccc2c(c1)OCO2 -0.444%
O=C(CSc1nc(Nc2ccccc2)nc(N2CCOCC2)n1)Nc1cc(Cl)ccc1O 0.376%
CN1CCN(CC(=O)C23CC4CC(CC(C4)C2)C3)CC1 -0.618%
Cc1c(Cl)cccc1NC(=O)CSc1ccc(-c2cccnc2)nn1 0.424%
COC(=O)c1ccc(/C=C/c2c(-c3ccc(OC)cc3)sc3ccccc23)cc1 0.0613%
O=C(N/N=C/c1cccc(OCc2ccccc2)c1)c1ccc(Br)o1 0.285%
Cc1cc(OCCN2CCCC2)cc(C(C)C)c1 0.0914%
Cc1cccc(NS(=O)(=O)c2ccc(C)c(C(=O)NCC(c3ccccc3)N(C)C)c2)c1 (centres undefined) 1.2%
CSc1cc(C)[nH]c(=O)n1 -0.248%
O=C(Nc1ccc(Cl)c(Cl)c1)c1ccccc1NC(=O)C1CC=CCC1C(=O)O (centres undefined) -2.01%
CCOC(=O)/C(=N\Nc1ccccc1[N+](=O)[O-])c1csc(Nc2ccccc2)n1 -0.494%
COCCn1c(N)c(NCc2ccccc2)c(=O)[nH]c1=O -0.132%
COCCCNC(=O)C1CCN(c2ccc(N3CCOCC3)nn2)CC1 0.283%
O=C(Cn1ccc2cc(S(=O)(=O)N3CCCC3)ccc21)NCc1ccccc1 -0.143%
Cn1c(C(=O)O)ccc1S(=O)(=O)N(Cc1ccccc1)Cc1ccccc1 -0.442%
CC(C)(C)OC(=O)N[C@H](C(=O)OC(C)(C)C)c1ccc(Br)cc1 -0.98%
CCOC(=O)c1sc(N)c(C#N)c1COC(=O)C1=COCCO1 0.458%
COc1cc(C(=O)NC2CCN(Cc3ccccc3)CC2)cc(Cl)c1OC(C)C -0.406%
COc1ccc(C(=O)NCc2ccc(Cl)cc2)cc1S(=O)(=O)N1CCCC1 -0.377%
O=C1CCC(C(=O)N2CCC(O)(c3ccccc3)CC2)CN1CCc1ccccc1 (centres undefined) 0.199%
COC(=O)CNC(=O)c1ccc2c(c1)S(=O)(=O)c1ccccc1C2=O -0.413%
Cc1c(C(=O)N2CCN(c3ccc(F)cc3)CC2)oc2c1C(=O)CCC2 -0.061%
CN(C(=O)c1cccc(NC(=O)C2CCN(C(=O)OC(C)(C)C)CC2)c1)C1CCC1 0.788%
COc1ccc(CCNc2cc(N3CCN(C(=O)c4ccccc4OC)CC3)ccc2[N+](=O)[O-])cc1OC -0.378%
Cc1ccc(CNC(=O)C2CCCN2C(=O)NCc2ccccc2)cc1 (centres undefined) 0.299%
COc1ccc(N2CCN(C(=O)CCSCc3ccccc3F)CC2)cc1 -0.325%
CCOC(=O)CSc1ccccn1 -0.651%
O=C1CC(Cc2ccccc2)C(=O)N1c1ccc(Cl)cn1 (centres undefined) -0.386%
C/C(=C/C(=O)N1CCN(C)CC1)C(=O)O 0.653%
O=C(NCc1ccco1)c1ccc([N+](=O)[O-])cc1Cl 1.19%
O=C(COc1ccc([N+](=O)[O-])cc1Cl)Nc1ccc2[nH]c(=O)[nH]c2c1 -0.19%
O=C(NCc1ccccc1)C1=C[C@@H](C2CCCCC2)C[C@@H](OCc2ccc(CO)cc2)O1 1.39%
Cc1cccc(C(=O)NCc2nnc(SC(C)C(=O)Nc3nnc(C)s3)n2C)c1 (centres undefined) 0.308%
O=C(CN(Cc1ccccc1)C(=O)CCC(=O)Nc1ccccn1)NCCc1ccccc1 -0.282%
COc1ccc(S(=O)(=O)N(C)C[C@H]2Oc3ccc(NS(=O)(=O)c4cccs4)cc3CC(=O)N([C@H](C)CO)C[C@H]2C)cc1 -0.719%
COc1ccc(CNC(=O)c2cc(C(=O)C3CC3)c[nH]2)cc1 -0.0151%
CC(=O)Nc1cccc(NC(=O)c2ccc3c(c2)CCN3S(C)(=O)=O)c1 0.604%
CCC(C)N(C(=O)COC(=O)C1C(C(=O)OC)=C(C)NC(C)=C1C(=O)OC)C1CCS(=O)(=O)C1 (centres undefined) -0.124%
N#CCOc1ccc(C2=NO[C@@H]3[C@@H]4C[C@@H]([C@H]5C(=O)N(c6ccc7c(c6)OCO7)C(=O)[C@@H]45)[C@H]23)cc1 0.442%
N#Cc1c(-c2ccc(F)cc2)cc(C2CC2)nc1SCC(=O)c1cccs1 -0.105%
Cc1ccc(-n2[nH]c(C)c(/C=N/NC(=O)c3cccc([N+](=O)[O-])c3)c2=O)cc1C -4.49%
CCOC(=O)c1cnc(-n2nc(C)cc2C)nc1NNc1cc(C)nc(-c2ccccc2)n1 -0.244%
CCC(C)(C)c1ccc(OCC(=O)N(C)C)c(C(C)(C)CC)c1 -0.559%
Cc1c2cn[nH]c(=O)c2c(C)n1Cc1ccc(F)cc1 -0.558%
CCC1CCCCN1CCCNC(=O)c1cc2c(Cl)nc3ccccc3c2s1 (centres undefined) -0.978%
COC(=O)Nc1ncc(CN2CCCCC2)s1 0.0297%
CCCc1cc(C(=O)Nc2ccc(Cl)cn2)cs1 -8.84%
Cc1ccc(-c2nnc(CN3CCN(C)CC3)o2)cc1 0.0366%
Cc1ccc(CNC(=O)CCS(=O)(=O)c2ccc3c(c2)CC(C)N3C(=O)C2CC2)o1 (centres undefined) 3.53%
Cc1ccc2oc(C(=O)N3CCN(C)C[C@@H]3C(C)C)c(C)c2c1 -0.346%
Cc1cccc(OCCNC(=S)NC(=O)c2cccnc2)c1 0.352%
Cc1ccc(S(=O)(=O)c2c[nH]c3ccc(C)cc3c2=O)cc1 -2.55%
NC1=NC(=O)C(Cc2cccc(Cl)c2)S1 (centres undefined) -0.108%
C=CCOc1c(CNn2cn[nH]c2=S)cccc1OC 0.398%
Cc1ccc(NCc2n[nH]c(=S)n2-c2ccccc2)cc1Cl -0.072%
CCOCCn1[nH]c2ccccc2c1=O -0.169%
NC(=O)C1CCCN(CC(=O)N2CCN(c3ccccc3)CC2)C1 (centres undefined) -0.0385%
CCOc1ccc(NC(=O)c2ccc(CSc3nnnn3C)cc2)cc1 -1.46%

Caspase activation, active:
COc1cc2c(cc1NC(=O)COC(=O)/C=C/c1ccccc1)oc1ccccc12 8.52%
CC(C)CC(=O)c1c[nH]c(C(=O)NCc2ccccc2)c1 6.29%
CCOC(=O)CSC1=N/C(=C/c2ccc(-n3cncn3)cc2)C(=O)N1C(C)=O 8.99%
COc1ccc(NC(=O)/C(Cl)=C(/Cl)S(=O)Cc2ccc(C)cc2)cn1 (centres undefined) 7.8%
COc1cc(SC#N)ccc1N=Cc1c(C)[nH]n(-c2ccc(C)cc2)c1=O 11.1%
CCCc1ccc(OCc2ccc(C(=O)N/N=C/c3cccc([N+](=O)[O-])c3)o2)c(OC)c1 16.1%
CCOC(=O)/C(=C\c1ccc([N+](=O)[O-])cc1)C(=O)c1cc(C(C)=O)c(Nc2ccccc2)s1 46.4%
CC[C@H]1CN2CCc3cc(OC)c(OC)cc3[C@@H]2C[C@@H]1C[C@H]1NCCc2cc(OC)c(OC)cc21 7.26%
